The list is not random: actives were taken first. Their share in the collection is about 7.9%.
HT1080 IDH1KD tx: qHTS for induction of synthetic lethality in tumor cells producing 2HG: qHTS for the HT-1080-IDH1KD cell line | HT-1080 IDH1 knockdown viability, ATP luminescence, 48 h | Potency, µM (titrated, usually from 46.1 µM), without a hit: at the highest dose activity, negative = toxicity, most hits filed as cytotoxic | actives 2% (n = 360,000);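 further: 0% = DMSO wells and -100% = cell-free medium wells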
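HT-1080-IDH1KD cells (IDH1 knocked down), 750/well in RPMI with 5% FBS, treated with compound 48 h at 37 degrees C. Viability by CellTiter-Glo luminescence, normalised to DMSO and no-cell wells; concentration-response curves classed.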
SW480 rerep: A quantitative high throughput screen for small molecules that induce DNA re-replication in SW480 colon adenocarcinoma cells; SW480 DNA re-replication, Hoechst DNA content imaging, 48 h; Potency, µM (top dose mostly 46.1 µM), for the others: at the top dose re-replication activation, most hits filed as activators; actives 1.8% (n = 340,000); AID 624297, 2012; further: % of control where 0% means no effect; nearly all actives have a fitted effect of over 55% in size
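Per well, 250 cells were exposed to pinned compound for 48 hr. Nuclear DNA was visualised with Hoechst (40 min, 37 C) and total object intensity recorded by fluorescence scanning.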
KB-V1 MDR tox: qHTS assay for MDR1-selective chemotherapeutics: Primary screen using the drug-selected MDR subline cells KB-V1; AID 1347076, 2019; actives 3.4% (n = 400,000); KB-V1 MDR cells viability, CellTiter-Glo, 72 h; Potency, µM (highest dose often 46.1 µM), most hits filed as cytotoxic; further: on the % scale 0 is the no-effect control and ±100 the full control effect; nearly all actives have a fitted effect of over 60% in size
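KB-V1 cells (P-gp-expressing MDR subline of KB-3-1) in phenol-red-free DMEM with 10% FBS were exposed to library compounds over a concentration series for 72 h at 37 degrees C. Viability read by CellTiter-Glo luminescence; concentration-effect curves fitted after normalization.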
MCF10A rerep: A quantitative high throughput screen for small molecules that induce DNA re-replication in MCF 10a normal breast cells | AID 624296, 2012 | actives 2.9% (n = 350,000) | MCF 10A DNA re-replication, Hoechst nuclear intensity, 48 h | Potency, µM (top dose mostly 46.1 µM), for the others: at the top dose activity, positive = re-replication, most hits filed as activators; further: % of control where 0% means no effect; nearly all actives have a fitted effect of over 50% in size
KB-3-1 tox: qHTS assay for MDR1-selective chemotherapeutics: Primary screen using the parental adenocarcinoma cell KB-3-1 | KB-3-1 viability, CellTiter-Glo ATP luminescence, 72 h | Potency, µM (doses to about 46.1 µM), most hits filed as cytotoxic | actives 1.4% (n = 400,000); further: on the % scale 0 is the no-effect control and ±100 the full control effect; nearly all actives have a fitted effect of over 60% in size
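KB-3-1 parental drug-naive adenocarcinoma cells in DMEM/10% FBS, incubated 72 h at 37 C with pin-transferred compounds across a concentration series. Viability by CellTiter-Glo luminescence; concentration-response curves fitted after normalization.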
HT1080-NT tox: qHTS for induction of synthetic lethality in tumor cells producing 2HG: qHTS for the HT-1080-NT fibrosarcoma cell line | HT-1080-NT fibrosarcoma viability, CellTiter-Glo ATP luminescence, 48 h | Potency, µM (series often up to 46.1 µM), inactives show top-dose activity, negative = less viability, hits mostly cytotoxic | actives 1.6% (n = 360,000);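 further: NT is the 2HG producing partner of a matched IDH1 knockdown line; 0% = DMSO-treated cells and -100% = media-only wells without cells; nearly all actives have a fitted effect of over 55% in size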
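Viability of the 2HG-overproducing fibrosarcoma line after 48 hours of compound exposure at 37 degrees C was determined by luminescence with CellTiter-Glo, and concentration-effect curves were then fitted and categorized.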
An asterisk follows results filed as active; i = inactive; ? = inconclusive; / = not tested or not shown; [ ] = another dose, or the depositor's remark. The call rests on the fitted dose curve; in most records, active means well fitted curve in the direction sought with a large enough effect; inconclusive means small, poorly fitted or top-dose-only effect, or another doubt; inactive means no such curve, though single readings can be large; an effect the other way counts as inactive or inconclusive. Potency means the concentration at half of the fitted maximal effect.

SMILES	HT1080 IDH1KD tx	SW480 rerep	KB-V1 MDR tox	MCF10A rerep	KB-3-1 tox	HT1080-NT tox
CS(=O)(=O)N(CC(=O)Nc1ccccc1-c1ccccc1)c1ccccc1	-1%	-1%	i	?	i	-14%
CCOC(=O)[C@@H](CCc1ccccc1)N[C@H](C)C(=O)N1[C@H](C(=O)O)C[C@@H]2CCC[C@@H]21	-4%	-40%	?	12%	i	22%
O=C(Cc1cccs1)Nc1nnc(Cc2ccccc2)s1	3%[9.24 µM]	-3%	?	15%	i	-13%
NC(=O)C1CCN(C(=O)Cn2c(-c3cccs3)cc3ccccc32)CC1	/	/	i	/	i	/
CCOc1ccc(NC(=O)N2CC=C(c3c[nH]c4ccccc34)CC2)cc1	/	/	?	/	23µM*	/
CC[n+]1c(/C=C2/C=C(C)CC(C)(C)C2)sc2ccc(OC)cc21	?	?	i	16µM*	21µM*	21µM*
CN(C)c1nc(OCCNC(=O)COc2ccccc2Cl)nc(N(C)C)n1	15%	-1%	1.6µM*	?	i	23%
COc1ccc(C)cc1NC(=O)CNC(c1ccccc1)c1ccccc1	12%	25%	i	?	i	-1%
CCC1=C(c2ccc(C)cc2)S(=O)(=O)N=C1N1CCC(C(=O)NCCc2cccc(OC)c2)CC1	/	/	i	/	i	/
O=C(Nc1ccc2ccccc2c1)Nc1nnc(-c2ccc(Cl)cc2)s1	/	/	i	/	i	/
N#Cc1c(C#N)c(SSc2c(C#N)c(C#N)c(N)n2-c2ccccc2)n(-c2ccccc2)c1N	6%	?	?	-6%	i	12%
O=C(CSc1ncc(C(F)(F)F)cc1Cl)N1CCN(S(=O)(=O)c2ccc3ccccc3c2)CC1	?	6%	5.8µM*	18%	i	-2%
CCN1CCN(C(=O)C2CCN(Cc3cc(Cl)ccc3O)CC2)CC1	11%	-12%	i	12µM*	i	?
CCCCC(=O)NC(=S)NNC(=O)c1ccc(OC)cc1	?	-13%	?	-1%	23µM*	?
Cc1nc(N2CCC(C)CC2)c2c(C)c(C(=O)Nc3ccc(C)c(F)c3)sc2n1	-6%	-5%	i	-1%	i	13%
CCc1c(C)c2ccc(OCC(=O)N(C)C)c(C)c2oc1=O	1%	-11%	10µM*	4%	i	12%
COc1ccc(CCN2C(=O)NC(NC(=O)CCc3ccccc3)(C(F)(F)F)C2=O)cc1OC (stereo unspecified)	1%	2%	21µM*	0%	i	6%
Cc1ccccc1-c1noc(CSc2nnc(Cc3ccccc3)n2-c2ccc(F)cc2)n1	/	/	?	/	i	/
N#CCc1nc2ccc(S(=O)(=O)N3CCOCC3)cc2s1	-25%	150%	i	13µM*	i	-7%
COC(=O)c1ccc2c(c1)C(C)(C)C(/C=C/c1ccccc1O)=[N+]2C	3.5µM*	5.6µM*	?	7.1µM*	4.5µM*	4.5µM*
COc1cccc(-n2nnnc2SCC(=O)NC2CCCCC2)c1	7%	2%	i	9%	i	0%
O=S(=O)(c1ccc(Cl)cc1)N1CCC(O)(CN2CCN(Cc3ccccc3)CC2)CC1	-9%	0%	i	20µM*	i	-10%
CN(CC(=O)Nc1cccc(F)c1)C(=O)CC1CC2CCC1C2 (stereo unspecified)	1%	?	i	1%	i	0%
CN(C)Cc1ccccc1CNC(=O)c1cccc(S(=O)(=O)Nc2ccc3c(c2)OCO3)c1	-11%	/	i	/	i	-14%
Cc1ccccc1N=C/C=C1\N(C)c2ccccc2C1(C)C	-5%	?	23µM*	?	i	-5%
CCN(CC(=O)Nc1ccc(NC(C)=O)cc1)C(=O)c1cccnc1Sc1ccc(C)c(C)c1	-3%	-77%	i	1%	i	0%
